Several values for one entry are separate records, joined by “and”; a condition that tells them apart may be missing. Identical values can stand only once. More than one record can exist for a structure, and the calls need not agree. Activity calls are given as the source filed them. How the source made its calls: active means hit-call score of the fitted dose curve at least 0.9, where 1 is the maximum; inactive means score below 0.9.
The compounds below were run on Forkhead box O3 (FOXO3), FOXO3 (gene 2309) (assay: LTEA_HepaRG_FOXO3: Life Technologies and Expression Analysis (LTEA) Assay for Forkhead box O3 (FOXO3) using HepaRG (AID 2283459)). Details: mRNA level, 48 h; actives raise or lower the signal.
Experimental: LTEA_HepaRG is a cell based, multiplexed-readout assay that uses HepaRG, a human liver cell line, with measurements taken at 48 hours after chemical dosing on a 96-well plate.LTEA_HepaRG_FOXO3 is one of 102 assay component(s) measured in the LTEA HepaRG cell culture assay. It is a marker of Cell proliferation, survival, death.Data from the assay component LTEA_HepaRG_FOXO3 was analyzed into 1 endpoint. This assay endpoint, LTEA_HepaRG_FOXO3, was analyzed with bidirectional fitting relative to DMSO as the negative control and baseline of activity. Using a type of inducible reporter, measures of mRNA induction for gain or loss-of-signal activity can be used to understand regulation of transcription factor activity. To generalize the intended target to other relatable targets, this assay endpoint is annotated to the dna binding intended target family, where the subfamily is forkhead box protein.
A total of 1060 chemcials from the ToxCast library were tested in eight-point concentration-response experiments. Cell culture and cytotoxicity assays were conducted at Thermo Fisher Scientific's Custom Services facility (Madison, WI). A single lot of human HepaRG cells (Thermo Fisher Scientific, Frederick, MD) was used for the cell culture experiments. 96-well format collagen type I coated plates of human HepaRG cells were prepared using established methods. Briefly, cryopreserved HepaRG cells were thawed, plated at a density of approximately 100,000 cells/well in HepaRG Thaw, Plate, and General Purpose media (HPRG770, Thermo Fisher Scientific), and incubated for 48 hours. 0.5% DMSO was selected as vehicle control to balance the requisite need of DMSO in HepaRG cultures to maintain differentiation (for example, baseline metabolism, proportions of hepatocytes vs. cholangiocytes), while enabling further hepatic receptor pathway activation (for example, PXR and CAR) in response to chemical exposure. 48 hours after plating, the culture medium was replaced with HepaRG Serum-Free Incudtion Media. Cells were exposed to each test chemical in duplicate and maintained in CO2 incubators for another 48 hours. Chemical plates were thawed to room temperature and 200x concentrations of treatment groups were prepared. 8-point conentration-reponse curves were made with the highest exposure at 100 uM, followed by half-log dilutions, all in 0.5% DMSO. Each test plate contained variouse controls, induction positive controls (1mM phenobarbital), cytotoxicity positive controls ([…] aflatoxin B1), vehicle controls (0.5% DMSO), and total lysis controls (0.5% DMSO). Cell morphology images were taken using an Essen IncuCyte FLR automated microscope, with six 96-well plates imaged in about 24 minutes. Images were captured and exported and JPEG files. Spent culture media was transfered to black-well plates for the LDH assay, and remaining media was sorted at -80 C for later use. Cells were treated with RLT buffer and frozen until shipped for gene expression analysis. Total RNA was isolated from the cell suspension in 75 uL of Buffer RLT (Qiagen, Germantown, MD 20874) by Quintiles/Expression Analysis (Durham, NC) using a custom isolation procedure. Total RNA from each plate well was transferred to a preamplification plate. Fluidigm's 96.96 Dynamic ArrayTM (Fluidigm, Amsterdam, the Netherlands) technology was used for gene expression analyses by quantitative reverse transcription polymerase chain reaction (qRT-PCR, performed by Quintiles/Expression Analysis, Durham, NC)89. Standard TaqManTM Assays (Applied Biosystems/ThermoFisher Scientific, Foster City, CA) were used to assess the expression of 93 genes selected based on their selectivity and sensitivity to important hepatic receptors known to be modulated by environmental chemicals; importance in human hepatocyte functionality; and hepatotoxicity. […]

SMILES	outcome	AC50
COC(=O)c1ccccc1C(=O)OC	inactive	
CCNc1nc(Cl)nc(NCC)n1	inactive	
COC(=O)C=C(C)OP(=O)(OC)OC	inactive	
COc1ccc(C(c2ccc(OC)cc2)C(Cl)(Cl)Cl)cc1	inactive	
OC(c1ccc(Cl)cc1)(c1cncnc1)c1ccccc1Cl (stereo not given)	inactive	
CON(C)C(=O)Nc1ccc(Cl)c(Cl)c1		13.4 µM (active)
CCON=C(CC)C1=C(O)CC(c2c(C)cc(C)cc2C)CC1=O (stereo not given)	inactive	
C=CC1(C)OC(=O)N(c2cc(Cl)cc(Cl)c2)C1=O (stereo not given)	inactive	
COP(=S)(OC)Oc1nc(Cl)c(Cl)cc1Cl	inactive	
CNC(=S)S	inactive	
CC(C)C1(C)N=C(c2nc3ccccc3cc2C(=O)O)NC1=O (stereo not given)	inactive	
CCNc1nc(Cl)nc(NC(C)C)n1	inactive	
C=CCC1=C(C)C(OC(=O)C2C(C=C(C)C)C2(C)C)CC1=O (stereo not given)	inactive	
CCOC(=O)CC(SP(=S)(OC)OC)C(=O)OCC (stereo not given)	inactive	
CCCCC(CC)COC(=O)c1ccccc1C(=O)OCC(CC)CCCC (stereo not given)	inactive	
N#CC(CCc1ccc(Cl)cc1)(Cn1cncn1)c1ccccc1 (stereo not given)	inactive	
CC1COC(Cn2cncn2)(c2ccc(Oc3ccc(Cl)cc3)cc2Cl)O1 (stereo not given)		79.2 µM (active)
CO/C=C(/C(=O)OC)c1ccccc1Oc1cc(Oc2ccccc2C#N)ncn1	inactive	
CCCC1COC(Cn2cncn2)(c2ccc(Cl)cc2Cl)O1 (stereo not given)	inactive	
CCOc1cc(Oc2ccc(C(F)(F)F)cc2Cl)ccc1[N+](=O)[O-]	inactive	

SMILES	outcome	AC50
CCCCOC(=O)c1ccccc1C(=O)OCCCC	inactive	
CCCCNC(=O)n1c(NC(=O)OC)nc2ccccc21	inactive	
COc1nc(NC(C)C)nc(NC(C)C)n1	inactive	
N#Cc1nn(-c2c(Cl)cc(C(F)(F)F)cc2Cl)c(N)c1S(=O)C(F)(F)F (stereo not given)	inactive	
Cc1ccc(-c2c(Cl)nc(C#N)n2S(=O)(=O)N(C)C)cc1		3.64 µM (active)
C#CCOS(=O)OC1CCCCC1Oc1ccc(C(C)(C)C)cc1 (stereo not given)	inactive	
Fc1ccc(Oc2ccnc3cc(Cl)cc(Cl)c23)cc1	inactive	
CCCN(CCC)c1c([N+](=O)[O-])cc(S(N)(=O)=O)cc1[N+](=O)[O-]	inactive	93.9 µM (active) and 76.9 µM (active)
O=C(Nc1ccccc1)Nc1ccnc(Cl)c1		25.3 µM (active)
COc1cnc(OC)n2nc(NS(=O)(=O)c3c(OCC(F)F)cccc3C(F)(F)F)nc12	inactive	
O=C(O)COc1nc(Cl)c(Cl)cc1Cl	inactive	
CCOC(=O)C(Cl)Cc1cc(-n2nc(C)n(C(F)F)c2=O)c(F)cc1Cl (stereo not given)	inactive	
CS/C(C)=N/OC(=O)N(C)SN(C)C(=O)O/N=C(\C)SC	inactive	
CC(Oc1ccc(Cl)cc1Cl)C(=O)O (stereo not given)	inactive	
COC(=O)C(C)Oc1ccc(Oc2ccc(Cl)cc2Cl)cc1 (stereo not given)	inactive	
CC(C)(C)c1ccc(CSc2cnn(C(C)(C)C)c(=O)c2Cl)cc1		1.49 µM (active)
N#Cc1cc(Br)c(O)c(Br)c1		13.7 µM (active)
CCc1nn(C)c(C(=O)NCc2ccc(C(C)(C)C)cc2)c1Cl	inactive	
COC(=O)N(OC)c1ccccc1COc1ccn(-c2ccc(Cl)cc2)n1	inactive	

From PubChem BioAssay (EPA / NIEHS)
